Hit rate of the full screen: of about 300,000 compounds, about 5,200 (1.7%) were called active. Only a selection was taken, and actives are over-represented in it overall. Values without a mark were called inactive.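 Rule for the calls: active = mean replicate activation of at least 50% with a set share of replicates each reaching 50%; inconclusive = only one of those two conditions met; inactive = mean below 50% and too few replicates reaching it.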

The test in a line: HSF-1 response element luciferase induction – NIH3T3-HGL cells, MG132 stress, luminescence, single point, primary screen (AID 504408).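 Note: 0% = median of the neutral control wells and 100% = twice that signal.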 Conditions: NIH3T3-HGL HSF-1 luciferase reporter, MG132, 8 h; at 9 µM; stronger effect = higher value; 100% = twice DMSO control signal.
`O=C(c1ccc(Cl)cc1)c1cnc(Nc2ccccc2)s1`: the activation was 34.7%. Regarding `CCOC(=O)C1=C(c2ccccc2)NC(=O)NC1c1cc(OCC)c(O)c([N+](=O)[O-])c1` (stereo not drawn), the activation is 29.6%. The same measure for `CCN(C(=O)CSc1nnnn1-c1ccccc1OC)C1CCS(=O)(=O)C1` (stereo not drawn): 26%; for `Cc1cn(COC/C=C/c2ccccc2)c(=O)[nH]c1=O`: -6.12%. On to `NC(=O)C1CCN(C(=O)c2cn(-c3ccccc3)nc2-c2cccnc2)CC1`, for which the activation is 32.4%. For the molecule `COc1ccc(NS(=O)(=O)c2ccc(NC(=S)NC(=O)/C=C/c3ccc(C)cc3)cc2)nn1`, the activation is -3.51%. As to `O=C(c1ccc(NS(=O)(=O)c2ccc3[nH]c(=O)[nH]c3c2)cc1)N1CCCCC1`, the activation was 12.7%. In the case of `CC(/C=N/NC(=O)c1ccncc1)=C\c1ccco1`, the activation is 27.6%.

Regarding `O=[N+]([O-])c1ccccc1S(=O)(=O)Nc1cccc2cccnc12`, the activation was 144% (active). Take `O=C(N/N=C/c1ccc([N+](=O)[O-])o1)c1cn(-c2ccccc2)nc1-c1ccc(F)cc1`: the activation is 3.06%. As for `COC(=O)c1sccc1NC(=O)c1ccc(Cl)cc1`, the activation was 12.5%.

With `COc1ccc(NC(=O)CN(C)C(=O)Cc2coc3cc(C)c(C)cc23)cc1`, the activation was -0.425%. In the case of `Cn1c(=S)sc2ccc3ccccc3c21`, the activation was -1.53%.

Take `O=C(NCCC1CCCCN1S(=O)(=O)c1cccs1)C(=O)Nc1ccc(F)cc1F` (stereo not drawn): the activation was -7.29%. For `COc1ccc(C(=O)Nc2sc(C)c(C)c2CN2CCOCC2)cc1`, the activation was 399% (active). `CC(Sc1nn(-c2ccc(Cl)cc2)c(=S)s1)C(=O)NCC1CCCO1` (stereo not drawn): the activation was 3.22%. The same measure for `COc1cccc(Nc2nc(N)c([N+](=O)[O-])c(NCc3ccco3)n2)c1`: 27.8%; for `O=C(CC1SC(N2CCCC2)=NC1=O)Nc1ccc(C(=O)NCCc2ccc(F)cc2)cc1` (stereo not drawn): -12%; for `N/C(Cc1ccc([N+](=O)[O-])cc1)=N\OC(=O)C1CCCCC1`: -5.43%.

Turning to `CCCNC(=O)c1cnc(-c2ccccc2)nc1-c1ccccc1`, the activation was 23.9%. `O=C(COc1coc(CN2CCN(c3ccccc3)CC2)cc1=O)N1CCc2ccccc21`: the activation was 1.05%.

As to `CCCn1c(C)cc(/C=C(\C#N)C(=O)OCC(=O)N(C)c2c(N)n(Cc3ccccc3)c(=O)[nH]c2=O)c1C`, the activation was -4.32%. As to `O=[N+]([O-])c1ccccc1/C=C/CN1CCC(O)CC1`, the activation was -18.5%. As for `Cc1ccc2c(NC(=O)C3CC3)cccc2n1`, the activation is -0.793%. Consider `CC1(C)CCSC(/C=C/c2ccccc2)=N1`, for which the activation was 172% (active).

For `Cn1cnnc1SCc1nnc(-c2ccccc2Br)o1`, the activation was 1.6%. For the molecule `COc1ccc2c(c1)CCc1c(C(=O)N3CCc4ccccc4C3)noc1-2`, the activation was 6.07%.

Take `CSCCC(NC(=O)COc1ccccc1)C(=O)OCCOc1ccc(F)cc1` (stereo not drawn): the activation was -8.89%. For `COc1cc(SC)ccc1C(=O)Nc1nc(C)cs1`, the activation is -71.7%. `Cc1ccc(S(=O)(=O)Nc2nc3ccccc3s2)cc1[N+](=O)[O-]`: the activation is 9.23%.

Consider `COc1ccc2nc(SCc3ccccc3)nc(C)c2c1`, for which the activation is 68.9% (active). The same measure for `COc1ccc(NC(=O)CCC(=O)N2CCN(S(=O)(=O)c3ccc(C)cc3)CC2)c(OC)c1`: -9.72%; for `COc1ccc2[nH]cc(/C=C(/C#N)S(=O)(=O)c3ccccc3)c2c1`: 0.918%. The same measure for `CCCCn1c(N)c(N(CCOC)C(=O)c2cccc(OCc3ccccc3)c2)c(=O)[nH]c1=O`: -6.35%; for `O=C(NCc1ccccc1Cl)C(=O)NCC1CCCN1S(=O)(=O)c1cccs1` (stereo not drawn): 4.38%. In the case of `Nc1nc(-c2ccccc2)cc(-c2ccccc2)n1`, the activation is 21.8%. The same measure for `O=C1CCCN2N=C(SCC(=O)Nc3ccc(Br)cc3)SC2=N1`: 112% (active); for `O=C(NC(=S)N1CCCCC1c1cccnc1)c1ccccc1` (stereo not drawn): 4.49%.

Take `COc1ccc(N2CCN(C(=O)CCNC(=O)c3ccc(Br)cc3)CC2)cc1`: the activation was 6.12%. As for `Cc1ccccc1-n1nnc2c(=O)oc3ccccc3c21`, the activation is 105% (active). The same measure for `COCCn1c(SCC(=O)N2CCCCCC2)nc2c(c1=O)SCC2`: 2.01%; for `Cc1cc(C)c(S(=O)(=O)n2cc(C(C)C(N)C(=O)O)c3ccccc32)c(C)c1` (stereo not drawn): 0.109%; for `COc1cc(/C=C(\C#N)c2nc3ccccc3[nH]2)ccc1O`: 20.9%.

Regarding `Cc1ccc(S(=O)(=O)N(Cc2cccc([N+](=O)[O-])c2)C(=O)N2CCN(C)CC2)cc1`, the activation was 17.1%. Take `Cc1ccc(-n2c(C)cc(/C=N/Nc3ccc([N+](=O)[O-])cn3)c2C)c(C)c1`: the activation is 57.8% (active).

`COc1ccc(-c2cc(C(=O)Nc3ccccc3O)c3ccccc3n2)cc1`: the activation was 65.5% (active). Take `N#CC(=C1CCCC1)c1nc(-c2ccc(Cl)cc2)cs1`: the activation was 62.5% (active).

For `CSCCC(NC(=O)c1ccco1)C(=O)Nc1cc(C)ccn1` (stereo not drawn), the activation was 4.08%. Take `Cc1ccccc1N1CC(C(=O)Nc2ccc(S(=O)(=O)N3CCCC3)cc2)CC1=O` (stereo not drawn): the activation was 9.12%. For `CCCCOC(=O)CCCc1ccc([N+](=O)[O-])cc1[N+](=O)[O-]`, the activation is 65% (active).

Consider `CN(/N=C/c1ccccc1)C(=S)c1ccccc1`, for which the activation was 9.01%.

As to `CCC(CC)NC(=O)CSc1nnc(-c2c[nH]c3ccccc23)o1`, the activation is 12.5%. `COc1cc(SC)ccc1C(=O)Nc1cc(C)ccn1`: the activation is 55.7% (active). For the molecule `Cc1ccc(C(=O)Nc2nc3ccc(Cl)cc3s2)o1`, the activation was 44.3%. `Cc1nc2ccccc2cc1C(=O)N/N=C/c1ccc([N+](=O)[O-])cc1`: the activation is 10.7%. `Cc1cccc(NC(=S)Nc2ccc(Br)cc2)c1`: the activation is 46.2%.

`Cc1c(C(=O)OCC(=O)N2CCCC2=O)oc2ccccc12`: the activation is 16.8%. Regarding `Cc1cccc(C(C)C)c1NC(=O)COC(=O)C1CC(=O)N(Cc2ccccc2)C1` (stereo not drawn), the activation is 4.94%.

In the case of `COc1ccc(C)cc1NC(=O)CSc1nnc2ccc(-c3ccccn3)nn12`, the activation was -10.8%. Consider `COc1ccccc1-c1nnc(-c2ccc(F)cc2)o1`, for which the activation is 38.9%. Regarding `c1cnc(Nc2nc(-c3ccc4ccccc4c3)cs2)nc1`, the activation is 38.8%. Take `O=C(O)CCCCc1nc2ccccc2s1`: the activation was 13%. With `Cc1ccc(NC(=O)CSc2cccc3cccnc23)c(C)c1`, the activation was 4.2%. Turning to `O=c1oc2ccccc2cc1-c1csc(Nc2ccc(O)cc2)n1`, the activation was 125% (active). As to `O=C(O)CC1=C(Nc2ccccc2)C(=O)N(c2ccccc2)C1c1ccc(Cl)cc1` (stereo not drawn), the activation was 65.5% (active). With `COC(=O)c1c(NC(=O)CSc2nncs2)sc2c1CCCCC2`, the activation is 17.2%. With `Cc1cccc(NC(=O)C2CCCN(C(=O)NCc3ccccc3)C2)c1C` (stereo not drawn), the activation was 23.5%. Consider `O=C1c2cccc3cc(Br)cc(c23)C(=O)N1Nc1ccccc1`, for which the activation was -9.54%. The same measure for `CCCCn1c(N)c(N(CC(C)C)C(=O)c2ccc(Br)o2)c(=O)[nH]c1=O`: -5.41%; for `Cn1c(SCC(=O)c2ccccc2)ncc(C(=O)Nc2ccc(F)cc2)c1=O`: 9.37%; for `COC(=O)c1c(C)[nH]c(C(=O)/C=C/c2ccc(Cl)cc2)c1C`: 75.6% (active). As to `COc1ccccc1OCCCCCCN1CCN(C)CC1`, the activation is -3.8%. The same measure for `Cc1nn(C)cc1C(=O)c1ccccc1`: 5.22%.

With `O=C1CC2(CCN(C(=O)COc3ccc(F)cc3)CC2)Oc2ccccc21`, the activation was 12%. Consider `CCOC(=O)C1=C(c2ccccc2)NC(=O)NC1c1cc(OC)c(OC)cc1OC` (stereo not drawn), for which the activation is -12.4%.

`O=C(CN1CCOCC1)Nc1cccc([N+](=O)[O-])c1`: the activation is 8.61%.

With `N#CC1(NC(=O)COC(=O)Cc2n[nH]c(=O)c3ccccc23)CCCCC1`, the activation is 3.96%. `COc1ccc(-n2nnnc2CNC(=O)c2ccc3ccccc3c2)cc1`: the activation was 3.44%. For `Cc1ccc(NC(=O)CSCC(=O)Nc2sccc2C#N)cc1`, the activation is -2.79%. The same measure for `CN(Cc1ccccc1F)C(=O)C(Cc1ccccc1)NC(=O)c1ccccc1` (stereo not drawn): -0.838%. The same measure for `CCN(C(=O)COC(=O)C1CCN(S(=O)(=O)c2ccc(C)c(C)c2)CC1)C1CCS(=O)(=O)C1` (stereo not drawn): 1.03%; for `O=C(Nc1ccccc1)c1nnsc1S(=O)(=O)c1ccc(Cl)cc1`: 79.4% (active). For `CCc1nnc(NS(=O)(=O)c2ccc(NC(=O)c3cccc(OC(F)(F)C(F)F)c3)cc2)s1`, the activation is -15.3%. With `O=S(=O)(Nc1ccc(O)c2ccccc12)c1ccc(OC(F)(F)F)cc1`, the activation was -68.7%. For `COc1ccccc1NC(=O)COC(=O)c1ccccc1SCC(=O)N1CCCC1`, the activation was -2.69%. The same measure for `Cc1ccc(C)c(OCCC(=O)Nc2cccc(S(=O)(=O)N3CCCC3)c2)c1`: -4.4%; for `CCCN(CC(=O)Nc1ccccc1OC)C(=O)CCC(=O)c1ccc(F)cc1`: -3.54%; for `Cc1cccc(Oc2c([N+](=O)[O-])c(=O)n(C)c3ccccc23)c1`: 110% (active).

On to `COc1ccc(C(=O)Nc2ccnn2C2CCN(Cc3ccncc3)CC2)cc1`, for which the activation is 0.31%. As to `COc1ccc(C(=O)NCC(c2ccco2)N2CCc3ccccc32)cc1OC` (stereo not drawn), the activation is 2.97%. Take `COc1ccccc1NC(=O)CCCc1c[nH]c2ccccc12`: the activation is -2.42%. Take `Cc1cccc(C(=O)NCC(=O)OCC(=O)N2CC3(C)CC2CC(C)(C)C3)c1` (stereo not drawn): the activation was 15.9%. `CCn1c2ccccc2c2cc(NC(=O)C/C(C)=N/NC(=O)c3ccccc3N)ccc21`: the activation is 87.9% (active). For `COc1ccccc1-n1ccnc(SCC(=O)NC2CCCCC2)c1=O`, the activation was -0.123%. `COc1ccc(Cl)cc1NC(=O)CNc1ccccc1F`: the activation is 2.49%. With `CC(=O)Nc1ccc(Nc2nc3c(S(=O)(=O)c4ccc(C)c(C)c4)nnn3c3ccccc23)cc1`, the activation is 74.4% (active). On to `CC(=O)c1c(C)[nH]c(C(=O)N2CCN(S(=O)(=O)c3ccc(F)c(F)c3)CC2)c1C`, for which the activation is 0.878%. The same measure for `N#C/C(=C(\O)CCl)c1nnc2n1CCCCC2`: -4.83%.
